Test results: PubChem BioAssay AID1489 (National Center for Advancing Translational Sciences (NCATS), 2009)
Records with an inconclusive call do not appear. A number with no mark means an inactive call. Activity calls are given as the source filed them. The call rests on the fitted dose curve; in most records, active means well fitted antagonist curve with a large enough effect in the main read-out, with a control signal flat; inconclusive means small, poorly fitted or top-dose-only effect; inactive means no such curve, though single readings can be large or run the other way.

These molecules were tested against Neuropeptide S receptor (Homo sapiens) (UniProt Q6W5P4) (assay: Confirmation Concentration-Response Assay for Antagonists of the Neuropeptide S Receptor: Calcium Signal Transduction). Details: CHO-NPSR cells, NPS-induced calcium flux, FDSS; series mostly up to 19.3 µM; activity change, negative = inhibition: at the top concentration.
Chain of Neuropeptide S receptor (Homo sapiens) (Q6W5P4 whole entry, looked up): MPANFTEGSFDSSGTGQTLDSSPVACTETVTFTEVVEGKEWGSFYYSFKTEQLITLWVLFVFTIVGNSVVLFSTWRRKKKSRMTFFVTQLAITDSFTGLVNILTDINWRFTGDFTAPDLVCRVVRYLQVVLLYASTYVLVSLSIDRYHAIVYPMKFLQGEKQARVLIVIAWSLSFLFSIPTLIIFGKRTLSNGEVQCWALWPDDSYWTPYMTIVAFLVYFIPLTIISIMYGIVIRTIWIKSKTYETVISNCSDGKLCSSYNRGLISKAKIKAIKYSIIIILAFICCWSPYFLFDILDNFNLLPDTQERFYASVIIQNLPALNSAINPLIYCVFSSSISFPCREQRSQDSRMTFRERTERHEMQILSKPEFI
In short: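 CHO cells stably expressing human NPSR, loaded with calcium dye; compounds added, then stimulated with NPS (60 nM in stimulation reagent). Fluorescence (Ex 480, Em 520–560 nm) recorded kinetically on FDSS; AC50 from Hill fit.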
`O=c1cc(CNCCCO)c2ccccc2[nH]1` was tested, and the “activity change, negative = inhibition” value was -1.54%. With `N=C1c2ccccc2CN1c1ccc(N2CCOCC2)c(S(=O)(=O)Nc2ccc(Cl)cc2)c1` the Potency was 1.41 µM (active). With `Cc1cc(OCC(=O)c2ccc(Br)cc2)ccc1N1C(=O)CCC1=O` the “activity change, negative = inhibition” value was -13.3%. For `C=CCn1c(SCCN2C(=O)c3ccccc3C2=O)nc2scc(-c3ccccc3)c2c1=O`, the “activity change, negative = inhibition” value was -9.23%. With `Cc1cc(C)n(-c2nc(NC(C)C)nc(NC(C)C)n2)n1` the “activity change, negative = inhibition” value was 29%. With `Cc1nnc(NC(=O)c2cccc(S(=O)(=O)N3CCc4ccccc43)c2)s1` the “activity change, negative = inhibition” value was 23.8%. `Cc1ccc(NC(=S)NNC(C)(C)C)cc1` was tested, and the “activity change, negative = inhibition” value was 9.85%. With `COc1ccc(NC(=O)/C(Cl)=C(/Cl)S(=O)Cc2ccc(C)cc2)cn1` (configuration not stated) the Potency was 2.24 µM (active). For `Cc1ccc(/C=C2\SC(=S)N(CC(=O)Nc3ncc(Cc4ccccc4Cl)s3)C2=O)cc1`, the “activity change, negative = inhibition” value was -2.64%. `O=C(O)c1cccc(Nc2ncnc3ccccc23)c1` was tested, and the “activity change, negative = inhibition” value was -7.58%. For `Cc1ccc(Cn2cc(SCC(=O)Nc3nccs3)c3ccccc32)cc1`, the “activity change, negative = inhibition” value was -9.34%. `CCOc1ccc(N2C(=O)CC(NCCc3ccncc3)C2=O)cc1` (configuration not stated) was tested, and the “activity change, negative = inhibition” value was 12.8%. For `COCCCn1cnc2c(c1=O)c1nc3ccccc3nc1n2CCc1ccccc1`, the “activity change, negative = inhibition” value was 9.86%. `COc1ccc(/C=C2\CCCC3C2=NN(C(=O)c2ccco2)C3c2ccc(OC)c(OC)c2)cc1OC` (configuration not stated) was tested, and the “activity change, negative = inhibition” value was 14.6%. For `c1ccc(-c2ccc(-c3nc(-c4cccnc4)no3)cc2)cc1`, the “activity change, negative = inhibition” value was -15.9%. With `COc1ccc(C(=O)N(Cc2ccco2)Cc2cccs2)c(O)c1` the “activity change, negative = inhibition” value was 34.4%. With `CCC(c1nnnn1C1CCCC1)N1CCN(c2ccccc2)CC1` (configuration not stated) the “activity change, negative = inhibition” value was -5.45%. For `COc1ccc(C2c3c(ncn(CCN4CCOCC4)c3=N)Oc3ccc4ccccc4c32)cc1OC` (configuration not stated), the Potency was 1.58 µM (active). `O=[N+]([O-])c1ccc(-c2nc(C(Cl)Cl)c3ccccc3n2)cc1` was tested, and the “activity change, negative = inhibition” value was -23.4%. For `Cc1ccc(S(=O)(=O)Nc2ccccc2CNc2c(C)n(C)n(-c3ccccc3)c2=O)cc1`, the “activity change, negative = inhibition” value was -20.6%. For `c1cncc(-c2nc(-c3ccco3)cs2)c1`, the “activity change, negative = inhibition” value was -10.1%. With `Nn1c(COc2ccccc2)nnc1SCc1cc(=O)[nH]c2ccccc12` the “activity change, negative = inhibition” value was 7.99%. For `Cc1ccc(S(=O)(=O)Nc2cccc3ncccc23)s1`, the Potency was 3.16 µM (active). `O=[N+]([O-])c1cc2c(cc1/C=N/n1c(-c3ccccc3)n[nH]c1=S)OCO2` was tested, and the “activity change, negative = inhibition” value was -1.53%. For `C(=C\c1ccccc1)/C=N/N1CCN(c2ccccn2)CC1`, the “activity change, negative = inhibition” value was -11.5%. `COc1ccc(N(CC(=O)Nc2cccc(SC)c2)S(C)(=O)=O)cc1Cl` was tested, and the “activity change, negative = inhibition” value was -16.1%. For `COc1ccc(N=C2S/C(=C\c3ccc(N4CCOCC4)o3)C(=O)N2CCc2c[nH]c3ccccc23)cc1`, the Potency was 2.24 µM (active). `N#Cc1cnn(-c2ncnc3sc4c(c23)CCCC4)c1N` was tested, and the “activity change, negative = inhibition” value was -17.2%. With `CN(C)C(=O)Oc1cccc([N+](C)(C)C)c1` the “activity change, negative = inhibition” value was 20.5%. For `CCCN1C(=O)/C(=C\C=C2/C=CN(CC)c3ccccc32)SC1=S`, the “activity change, negative = inhibition” value was -24.1%. With `Nc1ccc(-c2nc3c(Cl)cc(N)cc3[nH]2)cc1` the “activity change, negative = inhibition” value was -10.2%. For `O=C(/C(=C/c1ccc(Cl)cc1)c1nc2ccccc2[nH]1)c1cccs1`, the Potency was 8.91 µM (active).
